Key:
[1] = tested on: Botulinum neurotoxin type F light chain protease (Clostridium botulinum); test: Clostridium botulinum type F light chain protease inhibitors, microsphere substrate cleavage, validation (AID 588459); conditions: multiplex microsphere protease substrate cleavage assay, flow cytometry; at 10 µM; hits give high values
[2] = target: Botulinum neurotoxin type A (Clostridium botulinum) (UniProt P0DPI0); test: BoNT/A light chain protease inhibitors, biochemical, multiplex microsphere flow cytometry, validation set (AID 588460); conditions: at 10 µM, hits give high values
[3] = target: Lethal factor (Bacillus anthracis) (UniProt P15917); test: Bacillus anthracis lethal factor inhibition, microsphere flow cytometry protease assay, validation at 10 µM (AID 588461); conditions: multiplex microsphere protease cleavage assay, hits give high values

Measured: inhibition

COc1ccc2c(c1OC)C(=O)N1C2SC[C@H]1C(=O)NC1CC(C)(C)NC(C)(C)C1 (some centres undefined)
inactive: [1] 3.2% | [2] -0.5% | [3] -2.4%

C[C@]12C=CC(=O)C=C1CCC1C3CC[C@](O)(C(=O)CO)[C@@]3(C)CC3OC312 (some centres undefined)
inactive: [1] -1.8% | [2] -2.7% | [3] -7.3%

Cc1ccc(N2C(=O)c3ccccc3C2=O)cc1C
inactive: [1] -0.3% | [2] 0.5% | [3] -0.8%

CCN(CCCCCN(C)C)Cc1cc2ccccc2o1
inactive: [1] 4.7% | [2] -1.1% | [3] 8.8%

CN(C)[C@@H]1C(=O)C(C(=O)NCN2CCCC2)=C(O)[C@@]2(O)C(=O)C3=C(O)c4c(O)cccc4[C@@](C)(O)C3CC12 (some centres undefined)
inactive: [1] -4.8% | [2] -5.7% | [3] -8.3%

CCN(CCCc1ccccc1)CCCc1ccccc1
inactive: [1] 1% | [2] -0.4% | [3] -2.4%

CC(C)NC[C@@H](O)c1ccc(O)c(O)c1
inactive: [1] -3.7% | [2] -0.5% | [3] -6.8%

CCCCC[C@H](O)/C=C/[C@@H]1[C@@H](C/C=C\CCCC(=O)O)[C@@H](O)C[C@H]1O
inactive: [1] -2.4% | [2] -1.9% | [3] -1.1%

Cc1cc(/C=N/O)c(C)n1-c1ccc(Br)cc1
inactive: [1] 1.9% | [2] 1.1% | [3] 0.9%

N=c1nc(N2CCCCC2)cc(N)n1O
inactive: [1] -2.3% | [2] -0.7% | [3] 0.9%

CC(=O)NC1C(OCc2ccccc2)OC(COC(C)=O)C(OC(C)=O)C1OC(C)=O (centres undefined)
inactive: [1] -1.4% | [2] -1.9% | [3] -2.2%

CC(=O)[C@@]1(O)CC[C@H]2[C@@H]3CCC4=CC(=O)CC[C@]4(C)[C@H]3[C@@H](O)C[C@@]21C
inactive: [1] 2.3% | [2] -1.1% | [3] 1.8%

Cc1nc2ccccc2n1CC(=O)NC1CCCC1
inactive: [1] -0.9% | [2] -0.2% | [3] -4.4%

COc1ccc(-c2coc3c(CN4CCOCC4)c(O)ccc3c2=O)cc1
inactive: [1] 2.6% | [2] 0.6% | [3] 4.1%

Nc1nnc(CSCc2ccc(Cl)cc2Cl)s1
inactive: [1] 0.7% | [2] -0.6% | [3] 6.8%

COc1cccc2c1C(=O)O/C2=C/c1ccc2c(c1)OCO2
inactive: [1] -0.9% | [2] -0.8% | [3] 2.1%

CCSC(=O)CCCCCCCCCCCO
inactive: [1] 2.8% | [2] 1.5% | [3] 14.5%

CN1C2CCC1CC(OC(c1ccccc1)c1ccccc1)C2 (centres undefined)
inactive: [1] 2.3% | [2] 0.7% | [3] 1.9%

COc1cccc(CC2CC(=O)N(c3ccc4c(C)cc(=O)oc4c3)C2=O)c1 (centres undefined)
inactive: [1] 3.1% | [2] -0.1% | [3] 4.1%

CC(=O)CCCCn1c(=O)c2c(ncn2C)n(C)c1=O
inactive: [1] -1.6% | [2] 0.1% | [3] -6.2%

CC(=Nc1ccccc1)C1=C(O)CCCC1=O
inactive: [1] -3.4% | [2] -0.9% | [3] -5.7%

N#C/C(=C\c1ccc(O)c(O)c1)C(=O)NCCCc1ccccc1
inactive: [1] 1.8% | [2] 1.2% | [3] -2.8%

Cc1cc(OCC(=O)C(C)(C)C)c2c(C)c(C)c(=O)oc2c1
inactive: [1] -1.4% | [2] 0.5% | [3] 0.7%

COc1cc2c(cc1O)CCN(C(=O)c1ccco1)C2C (centres undefined)
inactive: [1] 4.3% | [2] 1% | [3] 2.3%

CC(C)c1ccc(OCc2ccc(C(=O)O)o2)cc1
inactive: [1] 0.6% | [2] -0.2% | [3] 2.5%

COc1cc(COc2ccc3c(C)c(Cc4ccccc4)c(=O)oc3c2)cc(OC)c1OC
inactive: [1] 3.5% | [2] 0.9% | [3] -2.3%

CCc1cc2c(C)cc(=O)oc2cc1OC(=O)C1CCCN1C(=O)OC(C)(C)C (centres undefined)
inactive: [1] 0.1% | [2] -1.6% | [3] -1.1%

COc1cccc(/C=C/C(=O)c2c(O)cc(C)oc2=O)c1O
inactive: [1] 7% | [2] 1.7% | [3] 5.4%

CCOC(=O)[C@H](CCc1ccccc1)N[C@@H](C)C(=O)N1CCC[C@H]1C(=O)O
inactive: [1] 3.5% | [2] 0.2% | [3] 3.9%

CN(CCCN1CCOCC1)Cc1cn(C)nc1-c1ccccc1F
inactive: [1] 0% | [2] -0.8% | [3] -6.1%

O=C(/C=C/c1ccc2c(c1)OCO2)c1ccccn1
inactive: [1] -2.7% | [2] -0.2% | [3] -2.8%

Cn1c2ccc(CC(=O)O)cc2c2cc(CC(=O)O)ccc21
inactive: [1] 2.2% | [2] -0.6% | [3] 7.2%

COc1ccc(-c2nc(C)c(C(C)=O)n2O)cc1OC
inactive: [1] -3.6% | [2] -1.6% | [3] -3.9%

CC(=O)[C@H]1CC[C@H]2[C@@H]3C[C@H](C)C4=CC(=O)CC[C@]4(C)[C@H]3[C@@H](O)C[C@]12C
inactive: [1] 5.1% | [2] 0.9% | [3] -8.6%

CCCc1c(OCCCCc2nn[nH]n2)ccc(C(C)=O)c1O
inactive: [1] -1.3% | [2] -4% | [3] -10.3%

O=C(NCCN1CCN(c2ccccc2)CC1)c1cccc(Br)c1
inactive: [1] -4.4% | [2] -2.3% | [3] -6.4%

CC(=O)N(CCC1(c2ccc(C)cc2)CCOC(C(C)C)C1)Cc1ccco1 (centres undefined)
inactive: [1] -5.3% | [2] 0% | [3] -7.5%

Cc1ccc(S(=O)(=O)NC(C(=O)Oc2ccc3c(C(F)(F)F)cc(=O)oc3c2)c2ccccc2)cc1 (centres undefined)
inactive: [1] 1.6% | [2] 1.4% | [3] -1.3%

COc1ccc(C2=C(CN(C)C)C(c3ccccc3)c3ccccc3O2)cc1 (centres undefined)
inactive: [1] -3% | [2] -3.7% | [3] -2.3%

O=C(O)[C@@H](O)c1ccccc1
inactive: [1] -0.3% | [2] 0% | [3] -3.5%

COc1ccc(S(=O)(=O)NC(Cc2cnc[nH]2)C(=O)O)cc1 (centres undefined)
inactive: [1] 2.4% | [2] -0.6% | [3] -0.5%

Cc1ccc2c(c1)C(O)(CC(=O)/C=C/C=C/c1ccccc1)C(=O)N2 (centres undefined)
inactive: [1] -1.2% | [2] -0.9% | [3] -8.4%

Nc1c2c(nc3ccccc13)CCCC2
inactive: [1] 5.3% | [2] 1.5% | [3] -0.3%

COc1ccc(C(=O)Nc2cccc3cccnc23)cc1OC
inactive: [1] -2.2% | [2] -2.2% | [3] -4.6%

CC(C)Cc1cc(C(=O)N2CCC(N3CCC(C(=O)N4CCCC4)CC3)CC2)n[nH]1
inactive: [1] -0.1% | [2] -2% | [3] -0.4%

Cc1ccsc1/C=C/C1=NCCCN1C
inactive: [1] -0.9% | [2] 1.6% | [3] -3.7%

CCC(C)n1ncn(-c2ccc(N3CCN(c4ccc(OCC5COC(Cn6cncn6)(c6ccc(Cl)cc6Cl)O5)cc4)CC3)cc2)c1=O (centres undefined)
inactive: [1] 2.7% | [2] -0.4% | [3] 4.4%

CCCc1cc(C(N)=S)ccn1
inactive: [1] 1.8% | [2] 1.2% | [3] -7.7%

COc1ccc(C(=O)NCC2OCCc3ccccc32)cc1 (centres undefined)
inactive: [1] -0.4% | [2] -0.3% | [3] -8.6%

CCOCCn1c(C(C)O)nc2ccccc21 (centres undefined)
inactive: [1] 4% | [2] 0.3% | [3] 3.1%

COCCN(CCOC)Cc1c(C)[nH]c2c(C)c(C)ccc2c1=O
inactive: [1] 3.4% | [2] -0.6% | [3] -0.3%

CCCCCCCC(=O)OCC(O)CO (centres undefined)
inactive: [1] -6.1% | [2] -0.1% | [3] -2%

CCN(CC)C(=O)c1sc(NC(=O)c2c(OC)cccc2OC)c(C#N)c1C
inactive: [1] 6% | [2] 2.1% | [3] 3.6%

Fc1cc(F)cc(NC(=S)NCCCN2CCOCC2)c1
inactive: [1] 0.9% | [2] -0.7% | [3] -2.9%

CC(C)CN(C)Cc1c(C(=O)N2CCc3ccccc3C2)nc2ccc(Cl)cn12
inactive: [1] 2.4% | [2] 0.6% | [3] 1%

CCOC(=O)C(NC(C)=O)C(O)c1ccc([N+](=O)[O-])cc1 (centres undefined)
inactive: [1] 7.5% | [2] 2.6% | [3] -2.3%

CNC(=O)Oc1ccc2c(c1)[C@]1(C)CCN(C)[C@@H]1N2C
inactive: [1] -0.4% | [2] 1.1% | [3] 0.5%

CC(=O)N(CCC(Cc1ccccc1)c1ccco1)Cc1ccco1 (centres undefined)
inactive: [1] 1.4% | [2] 1.7% | [3] 0.3%

— PubChem BioAssay
